Calls of active or inactive are those of the source.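 Rule for the calls: active = compounds whose rat M5 calcium response changes with dose, giving a fitted curve judged by the depositor; inactive = the rest, with no dose-dependent response.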
Biological target: Muscarinic acetylcholine receptor M5 (Rattus norvegicus) (UniProt P08911)
Experiment: off-target potentiation of rat M5 ACh response – CHO-K1 cells, calcium fluorescence, ACh EC20, selectivity assay for M4 PAM optimization project, SAR follow-up (AID 623946)
Conditions: CHO-K1 rM5, calcium fluorescence; series mostly up to 30 µM

Chain of Muscarinic acetylcholine receptor M5 (Rattus norvegicus) (P08911 whole entry, looked up): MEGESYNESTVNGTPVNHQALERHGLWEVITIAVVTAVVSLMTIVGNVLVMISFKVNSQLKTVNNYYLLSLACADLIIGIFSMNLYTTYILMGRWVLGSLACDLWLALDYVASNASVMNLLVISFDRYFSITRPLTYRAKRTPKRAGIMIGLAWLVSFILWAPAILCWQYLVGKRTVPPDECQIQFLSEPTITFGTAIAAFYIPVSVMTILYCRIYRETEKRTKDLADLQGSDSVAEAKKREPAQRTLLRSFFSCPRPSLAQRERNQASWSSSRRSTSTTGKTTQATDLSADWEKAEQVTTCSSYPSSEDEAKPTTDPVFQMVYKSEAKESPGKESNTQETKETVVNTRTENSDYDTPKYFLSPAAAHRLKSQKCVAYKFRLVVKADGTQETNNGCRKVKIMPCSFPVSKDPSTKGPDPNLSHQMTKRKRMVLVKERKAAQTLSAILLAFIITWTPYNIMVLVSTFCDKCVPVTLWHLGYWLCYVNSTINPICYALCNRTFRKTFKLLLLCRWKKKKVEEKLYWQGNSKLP

outcome, inactive:
Cc1nc2sc(C(=O)NCc3ccccc3)c(N)c2c(C)c1Cl
COc1ccc(C)c2sc(NC(=O)c3ccncc3)nc12
Cc1nc2sc(C(=O)NC3CC3)c(N)c2c(C)c1Cl
Cc1nc2sc(C(=O)NCc3cccnc3)c(N)c2c(C)c1Cl
Cc1nc2sc(C(=O)NCc3ccc4c(c3)OCO4)c(N)c2c(C)c1Cl
Cc1nc2sc(C(=O)NCc3cccc(F)c3F)c(N)c2c(C)c1Cl
Cc1nc2sc(C(=O)NCc3ccncc3)c(N)c2c(C)c1Cl
Cc1nc2sc(C(=O)NCc3ccncn3)c(N)c2c(C)c1Cl
Cc1nc2sc(C(=O)NCCc3ccncc3)c(N)c2c(C)c1Cl
Cc1nc2sc(C(=O)NCc3nccs3)c(N)c2c(C)c1Cl

Source: PubChem BioAssay AID623946 (Vanderbilt Specialized Chemistry Center, 2012)
